Laboratory results: PubChem BioAssay (NCI)
Compounds without any hit were thinned out: in the full panel of roughly 83,000, 20% have a hit.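 Cell lines were cultured in 96-well plates, exposed to a single compound concentration, and assessed for percent growth 48 hours later.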 Activity calls are given as the source filed them. The calls were made as follows: active = growth percent below 10; inactive = the rest.

Tests used:
Test in all cases: NCI-60 one-dose screen, 48 h (100 = growth as untreated, 0 = no growth, -100 = all killed)
Settings in all cases: 10 µM unless noted
SK-MEL-2 melanoma = test system: SK-MEL-2 melanoma
EKVX NSCLC = test system: EKVX NSCLC
SN12C renal = test system: SN12C renal
UO-31 renal = test system: UO-31 renal
TK-10 renal = test system: TK-10 renal
ACHN renal = test system: ACHN renal
CAKI-1 renal = test system: CAKI-1 renal
A498 renal = test system: A498 renal
CCRF-CEM leukemia = test system: CCRF-CEM leukemia
SR leukemia = test system: SR leukemia
OVCAR-8 ovarian = test system: OVCAR-8 ovarian
OVCAR-5 ovarian = test system: OVCAR-5 ovarian
OVCAR-4 ovarian = test system: OVCAR-4 ovarian
IGROV1 ovarian = test system: IGROV1 ovarian
OVCAR-3 ovarian = test system: OVCAR-3 ovarian
HS 578T breast = test system: HS 578T breast
NCI/ADR-RES ovarian = test system: NCI/ADR-RES ovarian
MOLT-4 leukemia = test system: MOLT-4 leukemia
RPMI-8226 leukemia = test system: RPMI-8226 leukemia
SK-OV-3 ovarian = test system: SK-OV-3 ovarian

Measured: growth

O=C(O)COc1ccc(F)cc1
inactive: SK-MEL-2 melanoma 99.6% | EKVX NSCLC 103% | SN12C renal 98.1% | UO-31 renal 91.6% | TK-10 renal 91.4% | ACHN renal 111% | CAKI-1 renal 94.7% | A498 renal 97.4% | CCRF-CEM leukemia 104% | SR leukemia 103% | OVCAR-8 ovarian 102% | OVCAR-5 ovarian 109% | OVCAR-4 ovarian 116% | IGROV1 ovarian 107% | OVCAR-3 ovarian 107% | HS 578T breast 128% | NCI/ADR-RES ovarian 101%

N#Cc1c(-c2ccc(Cl)cc2)nc(NN=Cc2cccc(Cl)c2)nc1N1CCOCC1
active: SR leukemia 8.74%
inactive: SK-MEL-2 melanoma 96.5% | EKVX NSCLC 77.7% | SN12C renal 91.8% | UO-31 renal 53.5% | TK-10 renal 106% | ACHN renal 74.3% | CAKI-1 renal 67.4% | CCRF-CEM leukemia 72.5% | MOLT-4 leukemia 53.3% | RPMI-8226 leukemia 65.1% | OVCAR-8 ovarian 96.7% | OVCAR-5 ovarian 103% | OVCAR-4 ovarian 94.3% | IGROV1 ovarian 75.2% | OVCAR-3 ovarian 87.4% | HS 578T breast 96.6% | NCI/ADR-RES ovarian 89.2%

CCN=c1sc2c(n1NC(=O)c1cc3ccc1CCc1ccc(cc1)CC3)C(=O)c1ccccc1C2=O
inactive: TK-10 renal 88.6% | SK-OV-3 ovarian 62%
active: SK-MEL-2 melanoma -40.6% | EKVX NSCLC -61.3% | SN12C renal -91.2% | UO-31 renal -73.1% | ACHN renal -90.2% | CAKI-1 renal 8.85% | CCRF-CEM leukemia -16% | MOLT-4 leukemia -32.8% | RPMI-8226 leukemia -33.6% | OVCAR-8 ovarian -82.6% | OVCAR-5 ovarian -77.4% | OVCAR-4 ovarian -98.4% | IGROV1 ovarian -39.8% | OVCAR-3 ovarian -18.8% | HS 578T breast -8.98% | NCI/ADR-RES ovarian -22.8%

FC(F)(F)c1cccc(-c2nnn(Cc3cc(-c4cccc(Cl)c4)no3)n2)c1
inactive: SK-MEL-2 melanoma 114% | EKVX NSCLC 115% | SN12C renal 101% | UO-31 renal 85.7% | TK-10 renal 109% | ACHN renal 107% | CAKI-1 renal 98.9% | CCRF-CEM leukemia 96.1% | MOLT-4 leukemia 107% | SR leukemia 96.2% | RPMI-8226 leukemia 102% | OVCAR-8 ovarian 101% | OVCAR-5 ovarian 101% | OVCAR-4 ovarian 116% | SK-OV-3 ovarian 98.8% | IGROV1 ovarian 104% | OVCAR-3 ovarian 114% | HS 578T breast 107% | NCI/ADR-RES ovarian 108%

COc1cccc(-c2cc(-c3ccc(Nc4nc(Nc5ccc(Cl)cc5)nc(Nc5ccc(Cl)cc5)n4)cc3)nc(N)c2C#N)c1
active: UO-31 renal -66.8% | TK-10 renal -53.4% | CCRF-CEM leukemia 5.11% | RPMI-8226 leukemia -55.8% | OVCAR-3 ovarian -52.7%
inactive: SK-MEL-2 melanoma 37.7% | EKVX NSCLC 34.3% | SN12C renal 79% | ACHN renal 33.1% | CAKI-1 renal 37.3% | A498 renal 80.5% | OVCAR-8 ovarian 48.9% | OVCAR-5 ovarian 82.2% | OVCAR-4 ovarian 23.6% | SK-OV-3 ovarian 122% | IGROV1 ovarian 10.1% | HS 578T breast 14.1% | NCI/ADR-RES ovarian 73.3%

Cc1[nH]c(C2CC(c3ccc(C(F)(F)F)c(F)c3)=NN2C)c(C)c1C(=O)NCC(F)(F)F (configuration not stated)
inactive: SK-MEL-2 melanoma 107% | EKVX NSCLC 87.7% | SN12C renal 93.1% | UO-31 renal 72% | TK-10 renal 116% | ACHN renal 99.3% | CAKI-1 renal 81.1% | CCRF-CEM leukemia 93.6% | MOLT-4 leukemia 72.9% | SR leukemia 92.9% | RPMI-8226 leukemia 92.4% | OVCAR-8 ovarian 94.8% | OVCAR-5 ovarian 98.4% | OVCAR-4 ovarian 90.9% | SK-OV-3 ovarian 105% | IGROV1 ovarian 79.9% | OVCAR-3 ovarian 107% | HS 578T breast 95.9% | NCI/ADR-RES ovarian 98.8%

N#CSCc1cc(Cl)c(CSC#N)cc1Cl
inactive: SK-MEL-2 melanoma 96.5% | EKVX NSCLC 104% | SN12C renal 41.5% | UO-31 renal 41.9% | TK-10 renal 94% | ACHN renal 45.3% | CAKI-1 renal 38.3% | RPMI-8226 leukemia 48.6% | OVCAR-8 ovarian 94.9% | OVCAR-5 ovarian 82.9% | OVCAR-4 ovarian 80.5% | SK-OV-3 ovarian 101% | IGROV1 ovarian 84.7% | OVCAR-3 ovarian 71.3% | HS 578T breast 82.3% | NCI/ADR-RES ovarian 84.5%
active: CCRF-CEM leukemia 2.13%

O=C(Nc1ncc(Cc2ccc(Cl)cc2)s1)C1=NCCCCN1
inactive: SK-MEL-2 melanoma 110% | EKVX NSCLC 106% | SN12C renal 106% | UO-31 renal 84.3% | TK-10 renal 108% | ACHN renal 109% | CAKI-1 renal 90.5% | CCRF-CEM leukemia 101% | MOLT-4 leukemia 99.4% | SR leukemia 106% | RPMI-8226 leukemia 97% | OVCAR-8 ovarian 106% | OVCAR-5 ovarian 105% | OVCAR-4 ovarian 105% | SK-OV-3 ovarian 106% | IGROV1 ovarian 107% | OVCAR-3 ovarian 110% | HS 578T breast 109% | NCI/ADR-RES ovarian 106%

O=C(NCCN1CCOCC1)c1cncnc1Nc1ccc2c(ccn2Cc2ccccn2)c1
inactive: SK-MEL-2 melanoma 110% | EKVX NSCLC 104% | SN12C renal 93.7% | UO-31 renal 88.5% | TK-10 renal 98.7% | ACHN renal 107% | CAKI-1 renal 92.4% | CCRF-CEM leukemia 121% | MOLT-4 leukemia 104% | SR leukemia 111% | RPMI-8226 leukemia 106% | OVCAR-8 ovarian 102% | OVCAR-5 ovarian 100% | SK-OV-3 ovarian 95.4% | IGROV1 ovarian 106% | OVCAR-3 ovarian 113% | HS 578T breast 103% | NCI/ADR-RES ovarian 104%

O=[N+]([O-])c1ccc(Oc2cccc3c(Oc4ccc([N+](=O)[O-])cc4[N+](=O)[O-])cccc23)c([N+](=O)[O-])c1
inactive: SK-MEL-2 melanoma 90.4% | EKVX NSCLC 77.7% | SN12C renal 74.8% | UO-31 renal 72.8% | TK-10 renal 119% | ACHN renal 93.4% | CAKI-1 renal 89.2% | CCRF-CEM leukemia 95.7% | MOLT-4 leukemia 102% | SR leukemia 77.5% | RPMI-8226 leukemia 95.6% | OVCAR-8 ovarian 77.7% | OVCAR-5 ovarian 109% | OVCAR-4 ovarian 87.8% | SK-OV-3 ovarian 83.1% | IGROV1 ovarian 79.6% | OVCAR-3 ovarian 95.2% | HS 578T breast 88.1% | NCI/ADR-RES ovarian 79.9%

Cc1ccccc1NC(=O)Cn1cc(CN2CCN(c3ccnc4cc(Cl)ccc34)CC2)nn1
inactive: SK-MEL-2 melanoma 110% | EKVX NSCLC 97.1% | SN12C renal 94.7% | UO-31 renal 71.1% | TK-10 renal 102% | ACHN renal 95% | CAKI-1 renal 80.3% | MOLT-4 leukemia 45.3% | SR leukemia 86.8% | RPMI-8226 leukemia 79.7% | OVCAR-8 ovarian 103% | OVCAR-5 ovarian 103% | OVCAR-4 ovarian 94% | IGROV1 ovarian 99.8% | OVCAR-3 ovarian 105% | HS 578T breast 85.5% | NCI/ADR-RES ovarian 99.1%
active: CCRF-CEM leukemia -33.5%

CCOC(=O)C1=C(c2ccccc2)N=C2SC=C(c3cccc([N+](=O)[O-])c3)N2C1c1ccc(O)cc1 (configuration not stated)
inactive: SK-MEL-2 melanoma 96.7% | EKVX NSCLC 99.3% | SN12C renal 96% | UO-31 renal 91% | TK-10 renal 104% | ACHN renal 106% | CAKI-1 renal 94.3% | CCRF-CEM leukemia 98.1% | MOLT-4 leukemia 111% | SR leukemia 109% | RPMI-8226 leukemia 98% | OVCAR-8 ovarian 97.9% | OVCAR-5 ovarian 100% | OVCAR-4 ovarian 106% | SK-OV-3 ovarian 102% | IGROV1 ovarian 95.5% | OVCAR-3 ovarian 101% | HS 578T breast 102% | NCI/ADR-RES ovarian 99.3%

C(CCCSC1=NCCN1)CCSC1=NCCN1
inactive: SK-MEL-2 melanoma 122% | EKVX NSCLC 109% | SN12C renal 103% | UO-31 renal 80.3% | TK-10 renal 122% | ACHN renal 100% | CAKI-1 renal 101% | A498 renal 103% | CCRF-CEM leukemia 101% | SR leukemia 95.9% | OVCAR-8 ovarian 98.4% | OVCAR-5 ovarian 89.8% | OVCAR-4 ovarian 98.2% | IGROV1 ovarian 101% | OVCAR-3 ovarian 107% | HS 578T breast 104% | NCI/ADR-RES ovarian 94.4%

CCOC(=O)C#Cc1c(CC(=O)OCC)nnn1[C@H]1O[C@@H](CO)[C@@H]2OC(C)(C)O[C@@H]21
active: ACHN renal -49.4% | CAKI-1 renal -88.4% | SR leukemia 6.89% | OVCAR-3 ovarian 9.91%
inactive: SK-MEL-2 melanoma 101% | EKVX NSCLC 99.5% | SN12C renal 87.1% | UO-31 renal 15.7% | TK-10 renal 48.8% | CCRF-CEM leukemia 11.7% | MOLT-4 leukemia 50.1% | RPMI-8226 leukemia 45% | OVCAR-8 ovarian 94.6% | OVCAR-5 ovarian 93.9% | OVCAR-4 ovarian 88.4% | SK-OV-3 ovarian 94.4% | IGROV1 ovarian 98.3% | HS 578T breast 101% | NCI/ADR-RES ovarian 102%

COC(=O)c1ccc(-n2cc(CCCOS(=O)(=O)c3ccc(F)cc3)nn2)cc1
inactive: SK-MEL-2 melanoma 101% | EKVX NSCLC 101% | SN12C renal 100% | UO-31 renal 88.2% | TK-10 renal 102% | ACHN renal 101% | CAKI-1 renal 90.6% | CCRF-CEM leukemia 96.8% | MOLT-4 leukemia 95.7% | SR leukemia 87.4% | RPMI-8226 leukemia 97.3% | OVCAR-8 ovarian 96.2% | OVCAR-5 ovarian 98.6% | OVCAR-4 ovarian 94.4% | SK-OV-3 ovarian 102% | IGROV1 ovarian 102% | OVCAR-3 ovarian 107% | HS 578T breast 93.6% | NCI/ADR-RES ovarian 106%

COc1cc2c(c(OC)c1OC)CCC(c1cccc(NC(=O)c3cccc(Cl)c3)c1)O2 (configuration not stated)
inactive: SK-MEL-2 melanoma 95.7% | EKVX NSCLC 85.9% | SN12C renal 92% | UO-31 renal 64.2% | TK-10 renal 90.2% | ACHN renal 90.7% | CAKI-1 renal 97.9% | CCRF-CEM leukemia 78.2% | SR leukemia 60.3% | RPMI-8226 leukemia 64.9% | OVCAR-8 ovarian 95.6% | OVCAR-5 ovarian 92.8% | OVCAR-4 ovarian 81.1% | SK-OV-3 ovarian 72.9% | IGROV1 ovarian 86.8% | OVCAR-3 ovarian 92% | HS 578T breast 76.3% | NCI/ADR-RES ovarian 90.5%
